Screening results deposited in PubChem BioAssay by National Center for Advancing Translational Sciences (NCATS).
In the library only some 1.3% were active in any assay of this set; here they are far more common.
Rango dissoc inh: inhibitors of RanGTP-induced Rango-importin beta complex dissociation. O95149+P62826. Biochemical FRET Rango-importin beta, RanGTP-induced dissociation. Potency, µM (top dose mostly 46.1 µM), for the others: at the top dose activity change, negative = inhibition. hit rate 0.071% among 340,000; also: potency is read from the fitted curve at half-maximal effect; % of control where 0% means no effect; nearly all actives have a fitted effect of over 45% in size
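Two FRET readings bracket the reaction: one 5 min after compound meets Rango–importin beta, another 45 min after RanGTP-RCC1 (0.6 uM Ran, 0.2 uM RCC1, 2 mM GTP) is added. Only the second defines inhibition.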
KCNH2 3.1 inh: blocks the human KCNH2 3.1 channel isoform | U2OS KCNH2 3.1, thallium flux FluxOr; stronger effect = lower value | activity change, % (tested at about 1.8 µM) | hit rate 0.95% among 340,000 | AID 720553;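 active = maximum activity change below -70%; inconclusive = maximum activity change from -70% to -50%; inactive = maximum activity change above -50%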;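 also: thallium influx rate constant from kinetic fluorescence after stimulation buffer; % is scaled to controls: 0 for no effect and ±100 for the full control effect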
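Channel expression came from 3.1 mutant virus (1.77 x 10^8 /mL) applied to suspended U2OS cells for 4 h. Flux was tracked with FluxOr dye plus Red40 quencher, and kinetic rate constants normalized to controls.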
hERG WT inh: inhibitors of human wildtype KCNH2 potassium channel; Q12809; U2OS, BacMam KCNH2, thallium flux FluxOr; stronger effect = lower value; activity change, % at 1.84 µM; hit rate 0.37% among 340,000;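 active = maximum activity change below -70%; inconclusive = maximum activity change between -70% and -50%; inactive = maximum activity change above -50%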; also: % is scaled to controls: 0 for no effect and ±100 for the full control effect
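U2OS cells transduced with wild-type KCNH2 virus are loaded with FluxOr dye for 45 min, and thallium flux is measured in kinetic reads before and after stimulation buffer. Rate constants are normalized to DMSO controls.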
Rango-impB inh: inhibitors of Rango-importin beta complex formation | Potency, µM (top dose mostly 92.2 µM), inactives show at the top dose inhibition of complex formation | Rango CFP/YFP FRET sensor + importin beta, 45 min | AID 540263 | hit rate 0.031% among 340,000 | Q14974;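 also: potency is read from the fitted curve at half-maximal effect; 0% = DMSO wells and 100% = buffer wells lacking importin beta; nearly all actives have a fitted effect of over 15% in size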
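Inhibition scored from the CFP 486 nm/YFP 530 nm FRET ratio 45 min after adding 0.125 microM importin beta to 50 nM Rango biosensor preincubated 5 min with compound (room temperature, PBS with DTT, Tween-20, BSA). No-importin wells as positive control.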
Active calls of the source: *; ? = inconclusive; / = no result given. Unless noted, calls follow the shape of the full dose curve.

SMILES	Rango dissoc inh	KCNH2 3.1 inh	hERG WT inh	Rango-impB inh
CCCCN(C)CCCNC(=O)C1CCC(CNS(=O)(=O)c2c(C)cc(C)cc2C)CC1 (centres undefined)	20%	-77*	-26	-4%
CN(C)CCCN(C(=O)/C=C/c1cccs1)c1nc2ccc(F)cc2s1	17%	-33	-4	15%
O=C(Nc1ccnn1C1CCN(CCCC2CCCC2)CC1)c1ccccc1	2%	13	?	-1%
Cc1ccc(/C=C/C(=O)NCCCN2CCN(CCCNC(=O)/C=C/c3ccc(C)cc3)CC2)cc1	1%	-122*	-119*	-1%
CC(=O)Oc1ccc(-c2ccc(C(=O)OCC(=O)N(C)CC(=O)Nc3ccccc3Cl)cc2)cc1	-3%	/	-3	0%
Brc1ccc2c(c1)OCCOCCOc1cc(Br)ccc1OCCOCCOCCO2	12%	-96*	-88*	-4%
O=C(Nc1cccc2ccccc12)/C(=C/c1cccc([N+](=O)[O-])c1)NC(=O)c1cccs1	-29%	-89*	-15	-2%
Oc1ccc(C(=S)N2CCCCCC2)cc1	19%	4	-2	7%
Cc1cc(=O)oc2cc(NS(=O)(=O)c3ccc(F)cc3)ccc12	?	-8	2	?
O=C(CN1CCCCC1)Nc1ccc(S(=O)(=O)N2CCCCCC2)cc1	11%	-83*	55	0%
Cc1cc(C)nc(N/N=C/c2ccccc2)n1	4%	5	-7	-2%
CCOC(=O)C1(CCOc2ccccc2)CCN(Cc2ccc(C(=O)OC)cc2)CC1	2%	-88*	8	0%
CCCCn1c(=N)n(CC(O)COc2ccc(C)cc2)c2ccccc21 (centres undefined)	1%	-90*	-83*	-2%
COC(=O)c1cc(NC(=O)CC2CCCC2)cc(C(=O)OC)c1	-9%	-73*	0	-5%
COc1ccc(CCNC(=O)c2ccc(Cl)cc2)cc1OC	13%	-8	2	0%
COc1ccccc1C(C(C(=O)c1ccccc1)N1CCOCC1)N1CCOCC1 (centres undefined)	-4%	-1	1	-3%
C=CCn1cc(CN2CCC(C(=O)Nc3cccc(-c4cccc(Cl)c4)c3)CC2)c(C)n1	43%	-93*	-99*	2%
O=C(CN(Cc1ccco1)C(=O)CNS(=O)(=O)c1ccc(F)cc1)NCc1ccco1	3%	5	2	0%
S=C(NCCc1ccccc1)N1CCCC1	10%	1	1	-3%
CCOC(=O)C1(CCOc2ccccc2)CCN(Cc2ccncc2)CC1	-8%	5	10	0%
O=C(Cc1ccc(S(=O)(=O)N2CCOCC2)s1)N1CCN(S(=O)(=O)c2cccc(Cl)c2)CC1	0%	0	-1	-1%
CN1CCc2c(sc3c2c(=O)n(-c2ccccc2)c2nnc(SCc4ccc(Cl)cc4)n32)C1	-3%	-12	-186*	0%
O=C(O)/C=C/c1cccnc1	2%	-21	-12	0%
CC(NC(=O)CCc1ccccc1)c1ccc2c(c1)OCO2 (centres undefined)	1%	-2	-142*	0%
CCOC(=O)c1[nH]c(=S)[nH]c1C	-15%	-4	-2	0%
SMILES	Rango dissoc inh	KCNH2 3.1 inh	hERG WT inh	Rango-impB inh
CC(C)(C)NC(=O)CCc1nnc(Cc2c[nH]c3ccccc23)o1	-14%	-110*	-12	-4%
COc1ccccc1/C=C/C(=O)NCc1cccnc1	-8%	-101*	4	1%
Cc1cc(C)nc(NC(=NCCc2c[nH]c3ccccc23)NC(=O)C(C)(C)C)n1	12%	-88*	9	-9%
CN1CCN(c2ccc(Cl)cc2NC(=O)/C=C/c2cccc(F)c2)CC1	-7%	-70*	?	-4%
CC(=O)Nc1ccc(S(=O)(=O)N2CCC(C(=O)NCCc3c[nH]c4ccccc34)CC2)cc1	8%	-133*	-10	0%
O=c1[nH]nc(-c2ccc(F)cc2)cc1Cc1ccccn1	10%	13	-1	-1%
O=C(NC1CCCc2ccccc21)C1CCN(c2nnc(-n3cccc3)s2)CC1 (centres undefined)	-2%	-79*	-4	-7%
Cc1cc(NC(=O)CCC(=O)N(c2ccccc2)C(C(=O)NC2CCCC2)c2cccs2)no1 (centres undefined)	5%	-186*	4	4%
Cc1cc(C)c(S(=O)(=O)/N=C2/C=C(SCC(=O)O)C(=O)c3ccccc32)cc1C	-15%	-117*	5	0%
CCc1ccc2c(c1)C(c1ccncc1)=NNC(c1ccccc1)=N2	28%	-1	-1	1%
Cc1cccn2c(=O)c3cc(C#N)c(=N)n(CCCN4CCOCC4)c3nc12	?	8	0	?
CCOC(=O)CCCCCC(=O)Nc1ccc2c(c1)C(=O)N([C@@H](C)CO)C[C@H](C)[C@H](CN(C)C(=O)Nc1ccc(F)cc1)OCCCC[C@H](C)O2	/	4	2	/
COc1ccc(CN(C)CCCn2cnc3c(OCc4ccccc4)ncnc32)cc1OC	1%	-29	18	0%
CC(C)CCNC(=O)C12CN(Cc3ccccc3)CC1C(c1ccc([N+](=O)[O-])cc1)=NO2 (centres undefined)	5%	-107*	-46	0%
NCCCCC(N)c1cn([C@@H](CCC(=O)O)C(=O)N2CCNCC2)nn1 (some centres undefined)	24%	13	12	3%
COc1ccc(-c2sc3ccc(OC)cc3c2-c2ccc(OC)c(F)c2)cc1	-8%	-4	-16	0%
Cc1ccc2cc(CN(Cc3ccco3)C(=S)NCC3CCCO3)c(=O)[nH]c2c1C (centres undefined)	?	-82*	-1	-1%
COC(=O)[C@@]12CCCN1[C@H](c1ccc(-c3cccc(Cl)c3)c(OC)c1)[C@H]1C(=O)N(C)C(=O)[C@H]12	-4%	-100*	-1	-4%
c1ccc(-c2ccc(OCCCNC3CCCC3)cc2)cc1	9%	-92*	-10	3%
O=C(CN1CCN(C(=O)CCC(=O)N2CCC(c3ccccc3)=N2)CC1)Nc1ccc(F)cc1	5%	-5	-2	4%
CCN(CC(=O)Nc1ccc(NC(C)=O)cc1)C(=O)c1cc(S(=O)(=O)N2CCCCCC2)ccc1OC	-1%	9	-3	0%
NC(=S)N/N=C/c1cccc(/C=N/NC(N)=S)c1	-21%	-128*	-3	3%
COc1ccc(N2CCN(CCC(O)c3ccc4ccccc4c3)CC2)cc1 (centres undefined)	1%	-103*	?	0%
N[C@@H](Cc1cnc[nH]1)C(=O)Nc1ccc2ccccc2c1	5%	-7	-3	4%
COc1ccc(NC(=O)CCn2cccc2)cc1	-11%	-78*	-9	2%
COc1cccc(CN(C)C(=O)c2ccc(NC(=O)CC3SC(N4CCCC4)=NC3=O)cc2)c1OC (centres undefined)	2%	4	-1	0%
FC(F)(F)c1nc2nc(Cl)c(Cl)nc2[nH]1	/	-71*	17	/
Cc1ccccc1C(=O)NCC(=O)OC(C)C(=O)NC(C)CCc1ccccc1 (centres undefined)	-1%	-21	7	-1%
